This passage reports inhibition results from PubChem BioAssay AID588522 (NMMLSC, 2011).

Each structure is given as a SMILES string. Among all 1,700 compounds or so, about 20 (1%) were called active.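 The calls were made as follows: active = inhibition above the screen-wide mean plus twice its standard deviation (cut at about 32% in these data); inactive = the rest.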 The list comes from a sample in which actives are over-represented; it also holds similar structures and randomly drawn compounds.

The subject of the test is Candida albicans drug resistance protein 1 (Cdr1) expressed in S. cerevisiae. Put plainly: Cdr1 pump blockade via Nile Red efflux – S. cerevisiae AD/CaCDR1, flow cytometry, cherry pick 1, singleplex, confirmation (AID 588522). The settings on record: at 10 µM, stronger effect = higher value. For orientation: A flow cytometer gives signals particle by particle.
As usually defined, the inhibition is the change of the read-out against control, counted positive when it falls. `COc1ccc(C(=O)NC2CCCc3c2cnn3-c2cccc(C)c2C)c(OC)n1` (stereo unspecified): the inhibition is -0.29% (inactive).
As for `O=C(/C=C/c1c(Cl)cccc1Cl)NCc1ccccc1`, the figure is -0.01% (inactive).
As for `COc1ccccc1NC(=O)C1CCCN1S(=O)(=O)c1ccc(Cl)cc1` (stereo unspecified), the figure is -0.03% (inactive); as for `NNC(=O)COc1ccc(C2SCCS2)cc1`, -0.06% (inactive).
As for `O=C(Cc1ccccc1)NCC1OCCc2ccccc21` (stereo unspecified), the figure is -0.03% (inactive); as for `Cc1ccc(Cn2nnc3c(=O)[nH]c(C4CCN(S(=O)(=O)/C=C/c5ccccc5)CC4)nc32)cc1`, -0.06% (inactive); as for `Cc1cccc(NC(=O)COc2ccccc2C)n1`, -0.06% (inactive).
In the case of `C=CCC[C@@H](Cc1ccc(F)cc1)C(=O)OC[C@H](Cc1c[nH]c2ccccc12)NC(=O)[C@@H](CC=C)CC(=O)N(CCO)Cc1ccccc1`, the inhibition is 0.17% (inactive).
As for `Cc1ccc(Cn2c(C)nc3c(c2=O)c2nc4ccccc4nc2n3Cc2ccco2)cc1`, the figure is 0.09% (inactive).
As for `COc1ccc(C(=O)NC(=S)Nc2ccc(N3CCCC3)cc2)cc1OC`, the figure is -0.15% (inactive).
Take `CCc1ccc(NC(=O)Cn2ncn3c(cc4ccccc43)c2=O)cc1`: the inhibition is -0.23% (inactive).
As for `CN(C)S(=O)(=O)c1cc(C(=O)Nc2ccn(C)n2)c(Cl)cc1Cl`, the figure is -0.51% (inactive).
As for `O=C(Nc1ccc(NC(=O)c2cccs2)cc1)c1ccc2ccccc2c1`, the figure is 0.04% (inactive); as for `COc1ccc(C(=O)C2CCCN(Cc3cccn3-c3ccccn3)C2)c(C)c1` (stereo unspecified), 0.01% (inactive); as for `CC12CCC(C(=O)N(c3cccc(Cl)c3)C1=O)C2(C)C` (stereo unspecified), 0.11% (inactive).
Turning to `CCNC(=O)c1c(O)c2cccc3c2n(c1=O)CC3`, the inhibition was -0.08% (inactive).
As for `COc1cccc(-c2sc3ccc(OC)cc3c2-c2ccc(OCCN3CCCCC3)cc2)c1`, the figure is 45.4% (active).
As for `COc1ccc(S(=O)(=O)N2CCOC2CNC(=O)C(=O)NCc2ccc(F)cc2)cc1` (stereo unspecified), the figure is 0.04% (inactive); as for `O=C(Cc1ccc(Br)cc1)N1CCN(c2ccccn2)CC1`, -0.06% (inactive); as for `O=C1NC(=O)C2C1C(c1ccc([N+](=O)[O-])cc1)=NN2Cc1ccccc1` (stereo unspecified), 0.24% (inactive).
As for `CC[n+]1cc(C)ccc1/C=C/c1ccc(N(C)C)cc1`, the figure is 4.74% (inactive); as for `CCCc1nnc(SCC(=O)Nc2ccc(C(=O)OCC)cc2)o1`, 0.53% (inactive).
As for `Cc1ccc(/C=C(\C#N)C(=O)Nc2cccc3ncccc23)o1`, the inhibition was -0.54% (inactive).
As for `Cc1nc2c(C(=O)NCc3ccc4c(c3)OCO4)c[nH]n2c(=O)c1Cc1ccccc1F`, the figure is -0.08% (inactive); as for `COc1ccc(/C=C(\C#N)c2c[nH]c3ccccc23)cc1`, -0.2% (inactive); as for `CCCCOc1ccc(C(=O)NCC(=O)OCC(=O)c2c(N)n(C)c(=O)n(C)c2=O)cc1`, 106% (active).
As for `CC(/C=N/NC(=O)c1cc(-c2ccc3ccccc3c2)n[nH]1)=C\c1ccco1`, the figure is -0.15% (inactive).
As for `Cc1cc(C(=O)Nc2ccc(C)c(S(=O)(=O)N3CCOCC3)c2)c2ccccc2n1`, the figure is -0.08% (inactive); as for `CCCCCCCCCCCCCCCC(=O)OC/C=C(C)/C=C/C=C(C)/C=C/C1=C(C)CCCC1(C)C`, 0.11% (inactive); as for `CCOc1ccc(C2/C(=C(/O)c3ccc4c(c3)CC(C)O4)C(=O)C(=O)N2CCCn2ccnc2)cc1` (stereo unspecified), 0.05% (inactive).
As to `O=C(CCCCCn1c(=O)[nH]c2ccccc2c1=O)NCCc1c[nH]c2ccccc12`, the inhibition is -0.02% (inactive).
As for `Cc1c(CCOC(=O)CC23CC4CC(CC(C)(C4)C2)C3)sc[n+]1Cc1ccc([N+](=O)[O-])cc1`, the figure is 0.01% (inactive).
On to `COc1ccccc1CSc1ncc(-c2ccc([N+](=O)[O-])cc2)[nH]1`, for which the inhibition was -0.02% (inactive).
Regarding `COc1ccc(C(=O)NC2CC(C)(C)Cc3c2cnn3-c2ccccc2)c(OC)c1` (stereo unspecified), the inhibition is -0.08% (inactive).
As for `CCOc1ccc2nc(Cl)c(C3CC(c4ccccc4)=NN3C(=O)c3cccs3)cc2c1` (stereo unspecified), the figure is 0.11% (inactive); as for `CSCCC(NS(=O)(=O)c1ccc(C)cc1)C(=O)N1CCCC1` (stereo unspecified), -0.1% (inactive); as for `O=C(Cn1c(COc2ccccc2)nc2ccccc21)Nc1cc(Cl)c(Cl)cc1Cl`, 0.09% (inactive).
As for `Cc1nn(C)cc1C(=O)Nc1ccccc1Br`, the figure is -0.09% (inactive); as for `COc1cccc(NC(=O)CN(C)C(=O)/C=C/c2cc(OC)ccc2OC)c1`, -0.15% (inactive); as for `CCOC(=O)CNC(=O)CSc1nnnn1-c1cc(C)ccc1C`, -0.03% (inactive).
Consider `O=S(=O)(c1ccccc1)N1CCc2ccccc21`, for which the inhibition was 0.54% (inactive).
Take `CCn1c(/C=C/c2ccc([N+](=O)[O-])o2)nc2ccccc2c1=O`: the inhibition is 0.83% (inactive).
As for `Cc1ccc2c(c1)NC(=O)[C@@]1(C)[C@@H](c3ccccc3)[C@H]3COc4ccc(Cl)cc4[C@@H]3N1C2=O`, the figure is 0.07% (inactive); as for `Cc1nn(C)cc1N1C(=O)c2cccc3c(N)ccc(c23)C1=O`, -0.53% (inactive); as for `CC1CCc2c(sc(NC(=O)c3ccc(Cn4cc(Br)cn4)o3)c2C(N)=O)C1` (stereo unspecified), -0.03% (inactive).
In the case of `CCOC(=O)c1c(NC(=S)NC(=O)c2ccco2)sc2c1CCCC2`, the inhibition was -0.31% (inactive).
As to `COc1ccc2[nH]c3c(C)c4cc[n+](C)cc4c(C)c3c2c1`, the inhibition is 0.08% (inactive).
As for `CC(C)C(=O)N1CCC2(CC1)Oc1ccc(F)cc1C(=O)C21CC(c2ccccc2)=NO1` (stereo unspecified), the figure is 0.01% (inactive); as for `CSCCC(NC(=O)COc1ccccc1)C(=O)OCCOc1ccc(Br)cc1` (stereo unspecified), -0.03% (inactive).
As for `CC(/C=C/c1ccccc1)=N\NC(=O)C1CC1(C)c1ccccc1` (stereo unspecified), the figure is -0.03% (inactive); as for `CCCc1nc(N2CCN(C)CC2)c2sc(=S)n(-c3ccccc3)c2n1`, 0.07% (inactive); as for `Cc1cc(/C=N/NC(=O)CC2(C)OCCO2)c(C)n1-c1ccc(Cl)c(Cl)c1`, 0.13% (inactive).
As for `COc1ccc(NC(=S)N2CCc3cc(OC)c(OC)cc3C2)cc1`, the inhibition was 0.16% (inactive).
As for `Cc1ccc2[nH]c3c(=O)n(CC(=O)NCCc4ccc(Cl)cc4)ncc3c2c1`, the figure is 0.27% (inactive); as for `CN=C(c1ccccc1)c1c(C)cccc1C`, 0.01% (inactive).
As for `Cc1ccc(N=C2NC(=O)/C(=C/C=C/c3ccco3)S2)cc1C`, the figure is 0.36% (inactive); as for `Cc1ccc(OCc2cc(C(=O)N(C)CCc3ccccc3)no2)cc1C`, -0.15% (inactive).
As for `Cc1oc2cc3oc(=O)ccc3cc2c1C`, the figure is -0.1% (inactive); as for `O=C(CNC(=O)c1ccc(-c2ccccc2)cc1)OCc1ccc(Cl)cc1`, 0.15% (inactive); as for `CCCCN1C(=O)/C(=C/C=C2/C=Cc3ccccc3N2CC)SC1=S`, -0.08% (inactive).
Take `CCCCCC(=O)Nc1ccc(C(=O)N/N=C/c2ccc([N+](=O)[O-])cc2)cc1`: the inhibition is 0.01% (inactive).
Take `Cc1cc(C)cc(NC(=O)C(OC(=O)c2ccc(O)cc2)c2ccccc2)c1` (stereo unspecified): the inhibition was -0.12% (inactive).
Turning to `CCOc1ccccc1/C=c1\sc2nc(-c3ccco3)nn2c1=O`, the inhibition was 0.21% (inactive).
Turning to `O=C(OCc1ccc(-c2ccccc2)cc1)c1cccc(O)c1`, the inhibition is 0.08% (inactive).
As for `O=C(CN1C(=O)C2C3CCC(C3)C2C1=O)Oc1ccc2ccccc2c1` (stereo unspecified), the figure is -0.01% (inactive); as for `COc1ccc2sc(-c3ccccc3OC)c(-c3ccc(OCCN4CCCC4)cc3)c2c1`, 4.57% (inactive); as for `COc1ccccc1/C=C/C=N/n1c(-c2ccc(Cl)cc2Cl)n[nH]c1=S`, 0.09% (inactive).
As for `Cc1csc(NC(=O)c2ccc(-c3ccc(Cl)cc3Cl)o2)n1`, the figure is 0.16% (inactive); as for `CCNc1c(NS(=O)(=O)c2ccc(C3CCCCC3)cc2)c(=O)oc2ccccc12`, -0.2% (inactive).
As for `CN1CCN(S(=O)(=O)c2ccc(NC(=S)NC(=O)C3CC3)cc2)CC1`, the figure is -0.08% (inactive); as for `C[n+]1ccc(/C=C/c2c[nH]c3ccccc23)cc1`, 3.85% (inactive).
For `C/C(N)=C(/C#N)C(=O)COC(=O)c1cc(-c2cccc(Br)c2)nc2ccccc12`, the inhibition was 0.12% (inactive).
As for `CCOc1ccc(/C=C2\SC(=S)N(NC(=O)c3ccncc3)C2=O)cc1OC`, the figure is -0.06% (inactive); as for `O=C(NCc1ccccc1)C(=O)NCC1OCCN1S(=O)(=O)c1ccc(Br)cc1` (stereo unspecified), -0.27% (inactive).
Take `O=C(CSc1nnc(-c2cccnc2)n1Cc1ccco1)c1ccc(Cl)c(Cl)c1`: the inhibition is -0.04% (inactive).
As for `COc1ccc(-c2sc3ccccc3c2-c2ccc(OCCN3CCOCC3)cc2)cc1`, the figure is -0.26% (inactive).
